# SKKanGAS inh: SKKanGAS growth inhibition; S. pyogenes SKKanGAS, kanamycin growth, BacTiter-Glo, 6 h; inhibition, % at 7.5 µM; 1.3% of 300,000 active;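 active = mean replicate score, as percent of positive control median, at least 50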;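 also: strain carries kanamycin resistance gene driven by streptokinase promoter and grows in 40 µg/ml kanamycin; loss of luminescence reflects streptokinase promoter inhibition or plain growth inhibition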
# PfHsp90 set2: growth inhibition of yeast expressing Plasmodium Hsp90 | 0.32% of 310,000 active | inhibition, % at 9.4 µM | S. cerevisiae expressing PfHsp90, BacTiter-Glo ATP, 48 h; yeast lacking PDR1 and PDR3 efflux regulators;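 active = every replicate shows inhibition above about 80%, whatever the replicate mean, limit read from the data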
# NALP1 inh: NALP1 inhibition; inhibition, % at 10 µM; 0.61% of 280,000 active; AID 2071; S. cerevisiae NALP1/ASC/caspase-1 growth, X-gal OD620, 72 h; in the data active = inhibition mostly above about 24%, no sharp cut-off; inactive = mostly below about 32%
# tim10-1 inh: growth inhibitors of tim10-1 mutant yeast. inhibition, % at 20 µM. S. cerevisiae tim10-1 ts strain growth, BacTiter-Glo, 24 h. 2.2% of 330,000 active;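 active = inhibition of at least 40%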;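 also: mutant grown at 25 °C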
# tim23-1 inh: tim23-1 yeast growth inhibition. S. cerevisiae tim23-1 growth, BacTiter-Glo luminescence, 24 h. inhibition, % at 20 µM. 1.3% of 330,000 active;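 active = growth inhibition of the mutant yeast at or above 50%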;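 also: temperature-sensitive mutant grown at 25 °C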
# TIM10 inh: inhibits growth of TIM10 yeast strain; S. cerevisiae TIM10 strain growth, BacTiter-Glo luminescence, 24 h; inhibition, % at 10 µM; 1.4% of 330,000 active; AID 463195;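 active = inhibition of 40% or more at the single tested concentration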;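 also: wild-type TIM10 isogenic control strain grown at permissive 25 °C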
# Hits are given with their value; n = inactive; u = inconclusive; x = no result given. Only some compounds are listed: those with a hit (about 4.8% of all), similar ones and a draw of the others.
SMILES,SKKanGAS inh,PfHsp90 set2,NALP1 inh,tim10-1 inh,tim23-1 inh,TIM10 inh
Cc1ccc(-c2cc3nc(-c4ccc(Br)cc4)cc(N)n3n2)cc1,75,n,n,n,n,n
N#Cc1ccc(Oc2ccc(S(=O)(=O)N3CCCCC3)cn2)cc1,n,n,x,n,n,n
O=C(Nc1ccc(Cl)cc1)c1ccc(OCC2CCCO2)cc1 (stereo not drawn),n,n,35,n,n,n
CCOCCCNC(=O)C1CC(=O)N(CCc2ccc(C)cc2)C1 (stereo not drawn),n,n,38,n,n,n
O=C1NC(=S)N/C1=C\c1ccccc1OCc1ccc(C(=O)O)cc1,n,n,n,n,n,n
COc1ccc(OC(C)C(=O)N(C)Cc2nc(-c3cccc(C)c3)no2)cc1 (stereo not drawn),n,n,n,n,n,n
O=S(=O)(/C=C/c1ccccc1)NC1CCCCCC1,n,99,n,n,n,n
Nc1[nH]n2c(=O)cc(-c3ccccc3)nc2c1N=Nc1ccccc1,104,x,n,n,n,n
NC(=O)N/N=C/c1cn(-c2ccccc2)nc1-c1cccs1,n,n,n,n,n,n
COc1ccccc1CNC(=O)c1ccc(Br)o1,n,n,n,n,n,n
C=CCn1c(=O)n2ncnc2c2c3c(sc21)CCCC3,n,n,n,x,x,x
S=C1Cc2ccccc2N1,u,107,x,x,x,x
Cc1ccc(/C=C2/Sc3ccc(C(=O)N4CCN(C)CC4)cc3NC2=O)cc1,54,n,n,n,n,n
CCn1c(SCC(=O)c2ccc(Cl)cc2)nnc1-c1ccoc1C,n,n,n,n,n,n
S=C(c1ccc(-c2cccc(Cl)c2)o1)N1CCOCC1,n,n,n,n,n,n
CC(C)c1ccc(OCC(=O)NNC(=S)NC(=O)C2CC2)cc1,96,u,n,n,n,n
O=C(NCCCN1CCOCC1)c1ccc(CS(=O)(=O)Cc2ccccc2Cl)o1,n,n,29,n,n,n
O=C(/C=C/c1ccccc1)CCN1CCOCC1,x,107,x,x,x,x
Cc1onc(-c2ccccc2)c1C(=O)NNC(=S)NC(=O)c1ccc(Br)cc1,125.1,n,n,x,x,x
Oc1c(N=NC(=S)Nc2ccccc2F)c2ccccc2n1Cc1ccc(F)cc1,66,n,n,n,n,n
COc1ccccc1-c1cc(-c2ccccc2)nc(SCC(=O)O)c1C#N,84,n,n,n,n,n
Cc1nn(CC(=O)NCCc2ccc(Cl)cc2)c(=O)c2cccn12,n,n,n,n,n,n
CCc1ccc(N2CC(C(=O)Nc3cccc(C(=O)NC4CC4)c3)CC2=O)cc1 (stereo not drawn),x,n,x,n,n,n
Cc1cc(OCC(=O)Nc2nnc(C3CC3)s2)ccc1C(C)C,x,n,x,n,n,n
COc1ccc2ncc(S(=O)(=O)c3ccccc3)c(N3CCN(c4ccccc4)CC3)c2c1,66.8,n,n,n,n,n
SMILES,SKKanGAS inh,PfHsp90 set2,NALP1 inh,tim10-1 inh,tim23-1 inh,TIM10 inh
COc1ccc(N2CCN(CCNC(=O)c3c(C)cc(=O)oc3C)CC2)cc1,n,n,28,n,n,n
O=C(COc1ccc(F)cc1Cl)Nc1nc(-c2ccccn2)cs1,110,n,x,n,n,n
CCOCC(=O)Nc1c(C(=O)N2CCN(c3ncccn3)CC2)oc2ccccc12,n,n,n,n,n,n
c1ccc2c(c1)nc(CN1CCOCC1)n1c3ccccc3nc21,n,n,n,n,n,n
COc1ccc(NC(=S)Nc2ccc3nccnc3c2)cc1,n,n,n,x,x,x
COc1ccc(CNC(=S)Nc2ccc(OC)cc2)cc1,n,n,n,n,n,n
CCC(C)(C)C1CCc2c(sc(NC(=O)c3ccccc3C(=O)O)c2C#N)C1 (stereo not drawn),n,n,n,n,n,n
COc1ccc(/C=C/C(=O)NC(=S)NNC(=O)c2c(-c3ccccc3)noc2C)cc1,88.8,n,n,n,n,n
C=CC1=C(C(=O)O)N2C(=O)[C@@H](NC(=O)/C(=N\O)c3csc(N)n3)[C@H]2SC1 (stereo in doubt),107,n,x,n,n,n
CCOC(=O)C1=NNC2(CC(=O)N(c3cc(C)cc(C)c3)C2=O)C1 (stereo not drawn),n,n,x,n,n,n
O=C(NCCCl)NNc1c(Cl)cc(Cl)cc1Cl,n,n,31,n,n,n
Cc1nc2c(-c3ccc(Cl)cc3)c(C)[nH]n2c(=O)c1Cc1ccccc1,99,n,n,n,n,n
Cc1cccnc1Nc1nc(-c2ccccc2)cs1,n,n,n,n,n,n
O=[N+]([O-])c1cc(Br)ccc1NS(=O)(=O)c1ccccc1,x,n,x,x,x,x
CCN1C(=NCCc2cccs2)N[C@@H](c2cccs2)C(C(=O)OC)=C1C,n,n,n,n,n,n
O=C(Nc1nc(-c2ccccn2)cs1)c1ncc(Cl)c(Cl)c1Cl,98,110,n,n,n,n
Cc1ccc(N=Nc2ccc(O)c3ncccc23)cc1C,88,n,n,n,n,n
Cc1cc(Cl)c2oc(C(=O)N(C)Cc3ccon3)c(C)c2c1,n,n,41.5,n,n,n
CC1=Nc2ccccc2/C1=C\c1nc(-c2ccc(C(F)(F)F)cc2)oc1O,n,n,n,n,n,n
CCc1ccccc1NS(=O)(=O)c1ccc(SC)cc1,n,n,n,n,n,n
C1CC1C(=NN=C(C1CC1)C1CC1)C1CC1,x,n,x,x,x,x
Cc1ccccc1-n1nc(C(=O)c2cccs2)cc(-c2nc3ccccc3[nH]2)c1=N,86,x,n,n,n,n
CCOC(=O)c1c(-c2ccccc2)csc1NC(=O)CCN1C(=O)c2ccccc2C1=O,n,n,n,n,n,n
O=C(CN1C(=O)NC2(CCCC2)C1=O)N1CCN(S(=O)(=O)c2cc(Cl)ccc2Cl)CC1,x,x,x,n,n,n
CC1CCN(C2CC(=O)N(c3ccc(Br)cc3Br)C2=O)CC1 (stereo not drawn),n,107,n,n,n,n
C=C(C)COc1ccc(-c2[nH]ncc2Oc2ccccc2OCC)c(O)c1,77,n,n,n,n,n
CC(C)(C)C(=O)Nc1ccc(-c2nc3ccccc3c(=O)o2)cc1,x,n,n,n,n,n
CC(/C=C1\SC(=S)N(CCC(=O)Nc2ccc(O)cc2)C1=O)=C\c1ccccc1,n,n,n,n,n,n
Brc1ccc(Nc2ncnc3[nH]ncc23)cc1,52.1,x,x,n,n,n
CC(C)/C(=N/Nc1ccccc1[N+](=O)[O-])c1ccccc1,56,n,n,n,n,n

# Compound activity: PubChem BioAssay, several laboratories
